PubChem BioAssay (NCI)
About 79,000 compounds went through this panel and 15% of them were active in at least one assay; those are over-represented in the sample as a whole. Unmarked numbers belong to inactive results. Activity calls are given as the source filed them. No stated cut-off is given here; in the data, active means growth inhibition above about 70%; inactive means the rest.

Experiments:
[1] = NCI Yeast Anticancer Drug Screen. Data for the wt1 strain (AID 149);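 further: 0% = growth of vehicle-treated wt1 cultures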; conditions: S. cerevisiae wt1 strain (SPY 50644) growth inhibition, active compounds read high
Summary of the method: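 Growth inhibition read against vehicle controls after compound exposure of the wt1 yeast strain.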

[2] = NCI Yeast Anticancer Drug Screen. Data for the rad50EPP+ strain (AID 151);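 further: 0% = growth of vehicle-treated control cultures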; conditions: S. cerevisiae rad50 mutant strain, active compounds read high
Summary of the method: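 Measured: growth inhibition of rad50EPP+ yeast. Reference: vehicle-treated controls. Screen uses strains with defined genetic alterations in DNA damage repair or cell cycle control.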

[3] = NCI Yeast Anticancer Drug Screen. Data for the mgt1 strain (AID 153); conditions: S. cerevisiae mgt1 mutant growth inhibition, active compounds read high
Summary of the method: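 Compounds were applied to mgt1 mutant yeast, and growth was then compared against vehicle-treated control cultures to give percent inhibition.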

[4] = NCI Yeast Anticancer Drug Screen. Data for the rad50 strain (AID 155);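 further: 0% = growth of vehicle-only cultures of the same strain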; conditions: S. cerevisiae rad50 strain growth inhibition, active compounds read high
Summary of the method: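 Readout: growth inhibition relative to vehicle-treated cultures. Compound exposure was carried out in a genetically defined yeast strain deficient in DNA damage repair.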

[5] = NCI Yeast Anticancer Drug Screen. Data for the rad14 strain (AID 159);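 further: 0% = growth of vehicle-treated control cultures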; conditions: S. cerevisiae rad14 strain growth inhibition, active compounds read high
Summary of the method: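 Growth inhibition vs vehicle controls; genetically altered yeast strain (DNA damage repair defect) treated with test compounds.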

[6] = NCI Yeast Anticancer Drug Screen. Data for the sgs1 mgt1 strain (AID 161);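 further: 0% = growth of cultures given vehicle only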; conditions: S. cerevisiae sgs1 mgt1 strain, active compounds read high
Summary of the method: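 This yeast growth screen uses a strain with defined DNA-repair lesions; compound-treated growth is compared with vehicle-treated growth.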

[7] = NCI Yeast Anticancer Drug Screen. Data for the CLN2oe strain (AID 163);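 further: 0% = growth of vehicle-only control cultures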; conditions: S. cerevisiae CLN2oe strain, active compounds read high
Summary of the method: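 Cells of an engineered yeast line with disturbed cell-cycle regulation are treated with compound. Inhibition of growth is then calculated relative to the vehicle-treated reference.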

[8] = NCI Yeast Anticancer Drug Screen. Data for the cln2 rad14 strain (AID 165);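 further: 0% = growth equal to vehicle treated cultures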; conditions: S. cerevisiae cln2 rad14 strain, active compounds read high
Summary of the method: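 Strain: cln2 rad14 yeast, altered in cell cycle control and DNA damage repair. Read-out: growth inhibition vs vehicle.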

[9] = NCI Yeast Anticancer Drug Screen. Data for the bub3 strain (AID 167); conditions: S. cerevisiae bub3 mutant strain, active compounds read high
Summary of the method: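 Readout: yeast growth inhibition, expressed relative to vehicle-only wells. The test organism is a mutant strain from a panel with lesions in DNA repair or checkpoint genes.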

[10] = NCI Yeast Anticancer Drug Screen. Data for the wt2 strain (AID 169);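 further: 0% = growth of vehicle-treated yeast cultures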; conditions: S. cerevisiae wt2 strain growth inhibition, active compounds read high
Summary of the method: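 Growth of compound-treated yeast is measured and expressed as inhibition relative to vehicle-only controls.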

[11] = NCI Yeast Anticancer Drug Screen. Data for the mlh1 strain (AID 171);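 further: 0% = growth of vehicle-treated control cultures of the same strain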; conditions: S. cerevisiae mlh1 strain growth inhibition, active compounds read high
Summary of the method: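 Test agents were incubated with yeast bearing a defined DNA damage repair or cell cycle control alteration; values are growth inhibition normalised to vehicle-treated cultures.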

[12] = NCI Yeast Anticancer Drug Screen. Data for the sgs1 strain (AID 173);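 further: 0% = growth of vehicle-only control cultures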; conditions: S. cerevisiae sgs1 mutant, active compounds read high
Summary of the method: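 Strain with an altered DNA repair or cell cycle pathway exposed to compound. Growth then measured. Value = inhibition versus vehicle control.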

[13] = NCI Yeast Anticancer Drug Screen. Data for the mlh1 rad18 strain (AID 175); conditions: S. cerevisiae mlh1 rad18 strain growth inhibition, active compounds read high
Summary of the method: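 A repair-deficient yeast strain is exposed to test compound, and growth is scored relative to vehicle-treated controls.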

[14] = NCI Yeast Anticancer Drug Screen. Data for the rad18 strain (AID 177); conditions: S. cerevisiae rad18 mutant growth inhibition, active compounds read high
Summary of the method: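 DNA-repair-defective yeast; compound treatment; growth inhibition scored against vehicle.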

[15] = NCI Yeast Anticancer Drug Screen. Data for the rad52 strain (AID 147);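 further: 0% = growth of vehicle-treated control cultures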; conditions: S. cerevisiae rad52 mutant growth inhibition, active compounds read high
Summary of the method: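 Growth of repair-deficient yeast cells was compared between compound-treated and vehicle-treated cultures to give percent inhibition.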

[16] = NCI Yeast Anticancer Drug Screen. Data for the mec2-1 strain (AID 157); conditions: S. cerevisiae mec2-1 strain, active compounds read high
Summary of the method: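 Compounds were applied to mec2-1 yeast cells. Their growth was then compared with that of vehicle-treated cultures to give growth inhibition.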

[17] = at 5.0 µM (retest, dose inferred, filed as 0.5)
[18] = at 50.0 µM (retest, dose inferred, filed as 5.0)

CC1CN=C(Nc2ccccc2)S1 (stereo not drawn)
growth inhibition ([1]; at 1.2 µM): -15%
growth inhibition ([1]; at 3.7 µM): -5%
growth inhibition ([1]; at 11.0 µM): -21%
growth inhibition ([1]; at 33.0 µM): -25%
growth inhibition ([1]; at 100.0 µM): -32%
growth inhibition ([2]; at 1.2 µM): -52%
growth inhibition ([2]; at 3.7 µM): -46%
growth inhibition ([2]; at 11.0 µM): -49%
growth inhibition ([2]; at 33.0 µM): -72%
growth inhibition ([2]; at 100.0 µM): -54%
growth inhibition ([3]; at 1.2 µM): -57%
growth inhibition ([3]; at 3.7 µM): -76%
growth inhibition ([3]; at 11.0 µM): -54%
growth inhibition ([3]; at 33.0 µM): -51%
growth inhibition ([3]; at 100.0 µM): -60%
growth inhibition ([4]; at 1.2 µM): -5%
growth inhibition ([4]; at 3.7 µM): 12%
growth inhibition [4, 17]: 100% (active)
growth inhibition ([4]; at 11.0 µM): -7%
growth inhibition ([4]; at 33.0 µM): 3%
growth inhibition [4, 18]: 100% (active)
growth inhibition ([4]; at 50.0 µM): 78.5% (active)
growth inhibition ([4]; at 100.0 µM): -17%
growth inhibition ([5]; at 1.2 µM): -49%
growth inhibition ([5]; at 3.7 µM): -54%
growth inhibition ([5]; at 11.0 µM): -58%
growth inhibition ([5]; at 33.0 µM): -51%
growth inhibition ([5]; at 100.0 µM): -41%
growth inhibition [6, 17]: 2%
growth inhibition [6, 18]: 6%
growth inhibition ([6]; at 50.0 µM): 89.2% (active)
growth inhibition ([7]; at 1.2 µM): -14%
growth inhibition ([7]; at 3.7 µM): -15%
growth inhibition ([7]; at 11.0 µM): -7%
growth inhibition ([7]; at 33.0 µM): -2%
growth inhibition ([7]; at 100.0 µM): 10%
growth inhibition [8, 17]: 16%
growth inhibition [8, 18]: 37%
growth inhibition ([8]; at 50.0 µM): 90.3% (active)
growth inhibition ([9]; at 1.2 µM): -26%
growth inhibition ([9]; at 3.7 µM): -20%
growth inhibition [9, 17]: 26%
growth inhibition ([9]; at 11.0 µM): -41%
growth inhibition ([9]; at 33.0 µM): -25%
growth inhibition [9, 18]: 9%
growth inhibition ([9]; at 50.0 µM): 87.4% (active)
growth inhibition ([9]; at 100.0 µM): -46%
growth inhibition ([10]; at 1.2 µM): -31%
growth inhibition ([10]; at 3.7 µM): -15%
growth inhibition ([10]; at 11.0 µM): -21%
growth inhibition ([10]; at 33.0 µM): -24%
growth inhibition ([10]; at 100.0 µM): -13%
growth inhibition ([11]; at 1.2 µM): -8%
growth inhibition ([11]; at 3.7 µM): -7%
growth inhibition ([11]; at 11.0 µM): -14%
growth inhibition ([11]; at 33.0 µM): -32%
growth inhibition ([11]; at 100.0 µM): -24%
growth inhibition ([12]; at 1.2 µM): -29%
growth inhibition ([12]; at 3.7 µM): -36%
growth inhibition ([12]; at 11.0 µM): -40%
growth inhibition ([12]; at 33.0 µM): -23%
growth inhibition ([12]; at 100.0 µM): -40%
growth inhibition [13, 17]: 100% (active)
growth inhibition [13, 18]: 100% (active)
growth inhibition ([13]; at 50.0 µM): 81.6% (active)
growth inhibition ([14]; at 1.2 µM): -50%
growth inhibition ([14]; at 3.7 µM): -54%
growth inhibition ([14]; at 11.0 µM): -51%
growth inhibition ([14]; at 33.0 µM): -58%
growth inhibition ([14]; at 100.0 µM): -42%

S=C1NC2(CCCCC2)NC12CCCCC2
growth inhibition ([15]; at 1.2 µM): -1%
growth inhibition ([15]; at 3.7 µM): -5%
growth inhibition ([15]; at 11.0 µM): -3%
growth inhibition ([15]; at 33.0 µM): 2%
growth inhibition ([15]; at 100.0 µM): -1%
growth inhibition ([2]; at 1.2 µM): -2%
growth inhibition ([2]; at 3.7 µM): 0%
growth inhibition ([2]; at 11.0 µM): 2%
growth inhibition ([2]; at 33.0 µM): 8%
growth inhibition ([2]; at 100.0 µM): 7%
growth inhibition ([3]; at 1.2 µM): -2%
growth inhibition ([3]; at 3.7 µM): -8%
growth inhibition ([3]; at 11.0 µM): 5%
growth inhibition ([3]; at 33.0 µM): 17%
growth inhibition ([3]; at 100.0 µM): 10%
growth inhibition ([4]; at 1.2 µM): 0%
growth inhibition ([4]; at 3.7 µM): 9%
growth inhibition [4, 17]: 11%
growth inhibition ([4]; at 11.0 µM): 19%
growth inhibition ([4]; at 33.0 µM): 19%
growth inhibition [4, 18]: 33%
growth inhibition ([4]; at 50.0 µM): 44.9%
growth inhibition ([4]; at 100.0 µM): 11%
growth inhibition ([16]; at 1.2 µM): -12%
growth inhibition ([16]; at 3.7 µM): -19%
growth inhibition [16, 17]: 3%
growth inhibition ([16]; at 11.0 µM): -18%
growth inhibition ([16]; at 33.0 µM): -1%
growth inhibition [16, 18]: 23%
growth inhibition ([16]; at 50.0 µM): 4.85%
growth inhibition ([16]; at 100.0 µM): 2%
growth inhibition ([5]; at 1.2 µM): -2%
growth inhibition ([5]; at 3.7 µM): -7%
growth inhibition ([5]; at 11.0 µM): -1%
growth inhibition ([5]; at 33.0 µM): 0%
growth inhibition ([5]; at 100.0 µM): 3%
growth inhibition [6, 17]: 30%
growth inhibition [6, 18]: 69%
growth inhibition ([6]; at 50.0 µM): 13.8%
growth inhibition ([7]; at 1.2 µM): -7%
growth inhibition ([7]; at 3.7 µM): -3%
growth inhibition ([7]; at 11.0 µM): -2%
growth inhibition ([7]; at 33.0 µM): 6%
growth inhibition ([7]; at 100.0 µM): 9%
growth inhibition [8, 17]: -30%
growth inhibition [8, 18]: 2%
growth inhibition ([8]; at 50.0 µM): -2%
growth inhibition ([9]; at 1.2 µM): -18%
growth inhibition ([9]; at 3.7 µM): -14%
growth inhibition [9, 17]: 16%
growth inhibition ([9]; at 11.0 µM): 3%
growth inhibition ([9]; at 33.0 µM): 2%
growth inhibition [9, 18]: 20%
growth inhibition ([9]; at 50.0 µM): 14.5%
growth inhibition ([9]; at 100.0 µM): 6%
growth inhibition ([10]; at 1.2 µM): -2%
growth inhibition ([10]; at 3.7 µM): -2%
growth inhibition ([10]; at 11.0 µM): 3%
growth inhibition ([10]; at 33.0 µM): 14%
growth inhibition ([10]; at 100.0 µM): 16%
growth inhibition [13, 17]: -9%
growth inhibition [13, 18]: 49%
growth inhibition ([13]; at 50.0 µM): 27.3%
growth inhibition ([14]; at 1.2 µM): -3%
growth inhibition ([14]; at 3.7 µM): -1%
growth inhibition ([14]; at 11.0 µM): 15%
growth inhibition ([14]; at 33.0 µM): 24%
growth inhibition ([14]; at 100.0 µM): 7%
